Source: paper PMC7862700, “An all-to-all approach to the identification of sequence-specific readers for epigenetic DNA modifications on cytosine”

Experiments:
Assay in all cases: DAPPL (digital affinity profiling via proximity ligation, sequencing); 10 mM Tris-HCl pH 7.5, 50 mM NaCl, 1 mM DTT, 4% glycerol, room temperature, 30 min; GST-TFs on glutathione beads, 16-mer random dsDNA library, 0.1% formaldehyde crosslink after washing; high values mean tight binding
FEV = target: T1, FEV (Homo sapiens, UniProt Q99581 1-238); conditions: protein: recombinant; tags: N-terminal GST; dsDNA, one strand shown
T1 sequence: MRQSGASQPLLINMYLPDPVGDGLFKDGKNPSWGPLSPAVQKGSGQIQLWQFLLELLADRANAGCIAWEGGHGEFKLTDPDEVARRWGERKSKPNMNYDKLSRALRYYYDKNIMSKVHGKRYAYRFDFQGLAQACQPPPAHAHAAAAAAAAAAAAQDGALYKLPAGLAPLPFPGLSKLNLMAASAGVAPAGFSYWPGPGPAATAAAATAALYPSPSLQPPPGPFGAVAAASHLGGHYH
How it was run: (§1)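 Binding signal is each hexamer's read frequency for a factor divided by its frequency in the tag-only sample. The factors were GST-fused human transcription factors from yeast, captured on glutathione beads, DNA-barcoded and pooled with that sample. Pools were incubated with 200 nmole of a random double-stranded 16-mer DNA library in Tris/NaCl/DTT/glycerol buffer at room temperature for 30 min, then washed, crosslinked with 0.1% formaldehyde, proximity-ligated with BsaI/T4 ligase (1 h, 37 °C), PCR-amplified and sequenced on an Illumina NextSeq500.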

ETV5 = ETV5 (Homo sapiens, UniProt P41161 1-510); conditions: protein: recombinant; tags: N-terminal GST; dsDNA, one strand shown
How it was run: as §1

HSF1 = HSF1 (Homo sapiens, UniProt Q00613 1-529); conditions: protein: recombinant; tags: N-terminal GST; chain copies: 3; dsDNA, one strand shown
How it was run: as §1

SPIC = target: T2, SPIC (Homo sapiens, UniProt Q8N5J4 1-248); conditions: protein: recombinant; tags: N-terminal GST; dsDNA, one strand shown
T2 sequence: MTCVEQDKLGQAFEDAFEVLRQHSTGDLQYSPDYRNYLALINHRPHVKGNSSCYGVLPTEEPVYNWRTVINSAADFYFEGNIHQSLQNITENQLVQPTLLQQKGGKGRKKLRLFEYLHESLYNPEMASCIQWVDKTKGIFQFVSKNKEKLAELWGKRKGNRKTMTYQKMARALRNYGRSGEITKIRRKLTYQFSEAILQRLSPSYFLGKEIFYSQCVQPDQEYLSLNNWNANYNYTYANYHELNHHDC
How it was run: as §1

ELF4 = ELF4 (Homo sapiens, UniProt Q99607 1-663); conditions: protein: recombinant; tags: N-terminal GST; dsDNA, one strand shown
How it was run: as §1

ELK4 = target: T3, ELK4 (Homo sapiens, UniProt P28324-2 1-405); conditions: protein: recombinant; tags: N-terminal GST; dsDNA, one strand shown
T3 sequence: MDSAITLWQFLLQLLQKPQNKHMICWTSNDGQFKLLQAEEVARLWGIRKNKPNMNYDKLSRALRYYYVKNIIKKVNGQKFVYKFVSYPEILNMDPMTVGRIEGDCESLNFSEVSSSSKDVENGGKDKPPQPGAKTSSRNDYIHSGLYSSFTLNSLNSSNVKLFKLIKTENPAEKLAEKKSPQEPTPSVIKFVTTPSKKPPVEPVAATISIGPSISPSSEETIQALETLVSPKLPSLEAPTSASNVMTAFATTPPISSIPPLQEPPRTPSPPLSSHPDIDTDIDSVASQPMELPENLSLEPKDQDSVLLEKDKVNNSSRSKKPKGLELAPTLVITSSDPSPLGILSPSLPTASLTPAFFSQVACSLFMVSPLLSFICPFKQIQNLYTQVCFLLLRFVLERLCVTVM
How it was run: as §1

ETV2 = target: T4, ETV2 (Homo sapiens, UniProt O00321 1-342); conditions: protein: recombinant; tags: N-terminal GST; dsDNA, one strand shown
T4 sequence: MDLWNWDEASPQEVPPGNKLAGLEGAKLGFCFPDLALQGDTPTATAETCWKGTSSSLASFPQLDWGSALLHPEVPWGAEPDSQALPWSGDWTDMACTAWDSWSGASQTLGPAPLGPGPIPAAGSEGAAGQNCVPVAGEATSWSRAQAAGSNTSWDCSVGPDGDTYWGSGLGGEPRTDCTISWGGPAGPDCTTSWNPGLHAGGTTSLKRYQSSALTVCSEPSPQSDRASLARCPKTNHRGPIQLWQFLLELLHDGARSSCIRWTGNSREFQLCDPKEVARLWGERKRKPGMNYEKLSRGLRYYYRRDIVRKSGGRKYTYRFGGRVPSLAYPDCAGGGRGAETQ
How it was run: as §1

ELF3 = target: T5, ELF3 (Homo sapiens, UniProt P78545 1-371); conditions: protein: recombinant; tags: N-terminal GST; dsDNA, one strand shown
T5 sequence: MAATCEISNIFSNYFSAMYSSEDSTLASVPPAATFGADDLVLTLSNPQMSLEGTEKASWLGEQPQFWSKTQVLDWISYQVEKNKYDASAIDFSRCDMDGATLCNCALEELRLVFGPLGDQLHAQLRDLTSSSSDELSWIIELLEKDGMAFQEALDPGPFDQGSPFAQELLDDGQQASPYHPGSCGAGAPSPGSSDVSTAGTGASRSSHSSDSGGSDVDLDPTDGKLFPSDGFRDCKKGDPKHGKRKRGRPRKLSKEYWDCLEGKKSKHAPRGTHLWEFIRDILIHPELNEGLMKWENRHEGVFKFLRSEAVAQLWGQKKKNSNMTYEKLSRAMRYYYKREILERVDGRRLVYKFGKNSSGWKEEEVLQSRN
How it was run: as §1

CRX = CRX (Homo sapiens, UniProt O43186 1-299); conditions: protein: recombinant; tags: N-terminal GST; dsDNA, one strand shown
How it was run: as §1

ELF4, sequence (Q99607 whole entry): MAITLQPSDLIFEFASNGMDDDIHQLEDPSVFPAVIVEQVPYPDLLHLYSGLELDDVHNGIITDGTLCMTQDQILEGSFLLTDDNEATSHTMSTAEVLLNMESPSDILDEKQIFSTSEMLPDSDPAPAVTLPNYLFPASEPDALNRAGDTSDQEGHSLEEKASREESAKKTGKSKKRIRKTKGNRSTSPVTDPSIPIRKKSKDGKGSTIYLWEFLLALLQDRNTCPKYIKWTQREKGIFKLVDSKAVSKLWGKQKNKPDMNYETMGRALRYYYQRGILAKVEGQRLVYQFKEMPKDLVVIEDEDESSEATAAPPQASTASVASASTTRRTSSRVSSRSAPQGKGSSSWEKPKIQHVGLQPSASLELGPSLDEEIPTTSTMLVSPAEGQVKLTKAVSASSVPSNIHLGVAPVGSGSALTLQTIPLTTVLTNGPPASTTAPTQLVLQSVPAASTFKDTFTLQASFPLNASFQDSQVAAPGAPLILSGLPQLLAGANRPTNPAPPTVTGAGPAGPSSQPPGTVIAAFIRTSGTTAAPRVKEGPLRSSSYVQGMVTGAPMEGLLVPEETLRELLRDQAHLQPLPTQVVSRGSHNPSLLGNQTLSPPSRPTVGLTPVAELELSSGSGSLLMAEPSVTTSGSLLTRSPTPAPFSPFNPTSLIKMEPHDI
CRX, sequence (O43186 whole entry): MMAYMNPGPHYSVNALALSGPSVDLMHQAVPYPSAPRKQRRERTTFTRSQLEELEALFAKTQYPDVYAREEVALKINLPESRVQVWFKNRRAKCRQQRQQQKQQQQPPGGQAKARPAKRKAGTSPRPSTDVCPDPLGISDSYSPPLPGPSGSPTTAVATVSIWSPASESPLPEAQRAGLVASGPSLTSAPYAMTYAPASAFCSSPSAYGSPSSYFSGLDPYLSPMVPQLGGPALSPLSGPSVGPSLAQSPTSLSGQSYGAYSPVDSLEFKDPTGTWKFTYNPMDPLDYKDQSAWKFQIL
HSF1, sequence (Q00613 whole entry): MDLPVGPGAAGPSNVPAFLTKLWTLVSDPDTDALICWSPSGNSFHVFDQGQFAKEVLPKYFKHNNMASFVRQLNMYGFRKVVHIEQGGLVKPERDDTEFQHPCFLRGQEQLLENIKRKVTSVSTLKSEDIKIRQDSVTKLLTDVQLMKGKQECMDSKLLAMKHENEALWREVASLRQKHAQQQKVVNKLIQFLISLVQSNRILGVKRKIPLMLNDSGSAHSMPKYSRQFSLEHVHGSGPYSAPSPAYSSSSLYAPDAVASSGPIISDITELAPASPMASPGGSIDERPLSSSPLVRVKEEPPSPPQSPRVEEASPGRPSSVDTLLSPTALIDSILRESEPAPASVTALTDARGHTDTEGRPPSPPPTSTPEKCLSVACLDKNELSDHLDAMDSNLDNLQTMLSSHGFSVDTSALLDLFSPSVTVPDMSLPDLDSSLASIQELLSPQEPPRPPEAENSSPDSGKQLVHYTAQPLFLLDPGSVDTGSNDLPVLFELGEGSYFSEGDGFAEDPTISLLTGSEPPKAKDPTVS
ETV5, sequence (P41161 whole entry): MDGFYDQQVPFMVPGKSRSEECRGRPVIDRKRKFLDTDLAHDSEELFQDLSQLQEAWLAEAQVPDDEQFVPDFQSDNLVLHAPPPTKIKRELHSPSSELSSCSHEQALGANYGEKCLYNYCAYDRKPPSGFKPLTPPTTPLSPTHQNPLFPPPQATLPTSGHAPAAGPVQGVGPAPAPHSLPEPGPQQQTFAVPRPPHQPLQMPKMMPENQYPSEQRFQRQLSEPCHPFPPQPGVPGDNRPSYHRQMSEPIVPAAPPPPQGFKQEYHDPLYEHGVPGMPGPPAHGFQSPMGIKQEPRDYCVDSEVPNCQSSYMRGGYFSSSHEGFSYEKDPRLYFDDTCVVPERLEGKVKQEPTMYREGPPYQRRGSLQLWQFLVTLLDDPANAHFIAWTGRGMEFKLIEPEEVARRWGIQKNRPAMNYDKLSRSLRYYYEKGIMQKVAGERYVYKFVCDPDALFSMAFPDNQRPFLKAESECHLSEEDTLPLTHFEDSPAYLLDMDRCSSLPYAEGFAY

In the case of ACATAA, the binding signal (FEV) is reported as 1.04 fold enrichment (6-mer frequency, TF over GST control), the binding signal (ETV5) is reported as 1.13 fold enrichment (6-mer frequency, TF over GST control) and the binding signal (HSF1) is reported as 1.2 fold enrichment (6-mer frequency, TF over GST control). For the same sequence, the binding signal (SPIC) was 1.19 fold enrichment (6-mer frequency, TF over GST control), the binding signal (ELF4) was 1.09 fold enrichment (6-mer frequency, TF over GST control) and the binding signal (ELK4) was 1.14 fold enrichment (6-mer frequency, TF over GST control). The binding signal (ETV2) was 1.15 fold enrichment (6-mer frequency, TF over GST control), the binding signal (ELF3) was 1.17 fold enrichment (6-mer frequency, TF over GST control) and the binding signal (CRX) was 1.34 fold enrichment (6-mer frequency, TF over GST control).
